# Records with an inconclusive call do not appear. Calls of active or inactive are those of the source. The call rests on the fitted dose curve; in most records, active means well fitted cell-killing curve with a large enough effect in the repeat runs; inconclusive means weak or mixed curves; inactive means no such curve, though single readings can be large or run the other way.
# Experiment: qHTS assay to identify small molecule agonists of the peroxisome proliferator-activated receptor delta (PPARd) signaling pathway - cell viability counter screen (AID 743211); further: nearly all actives have a fitted effect of over 55% in size
# Conditions: PPARd-bla HEK293H viability, CellTiter-Glo luminescence, 17 h; series mostly up to 62.6 µM; activity change, negative = cytotoxicity: at the top concentration
# Procedure, shortened: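 In the same wells used for beta-lactamase reporter measurement, cytotoxicity is scored by CellTiter-Glo. HEK293H PPARd-bla cells receive compound for 17 h at 37C following a 5 h settling period.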
# On the % scale 0 is the no-effect control and ±100 the full control effect.
row,Structure (SMILES),"activity change, negative = cytotoxicity"
1,CC(CN)CCCN (stereo not drawn),5.1% (inactive)
2,CCN(CCO)CCCC(C)Nc1ccnc2cc(Cl)ccc12 (stereo not drawn),9.74% [at 5.95 µM] (inactive)
3,CC(C)(C)c1cc(CO)cc(C(C)(C)C)c1O,-15.2% [at 81.1 µM] (inactive)
4,CC(=O)O[C@H]1C[C@@H]2CC[C@@H]3[C@H](CC[C@@]4(C)[C@H]3C[C@H]([N+]3(C)CCCCC3)[C@@H]4OC(C)=O)[C@@]2(C)C[C@@H]1N1CCCCC1,5.26% (inactive)
5,CC(C)CCCC(C)CCO (stereo not drawn),-15.3% (inactive)
6,CC(=O)NCCCS(=O)(=O)O,2.65% [at 29.1 µM] (inactive)
7,CCCCC(CC)(CO)CO,1.84% (inactive)
8,N#CCCNCCC#N,3.29% [at 81.1 µM] (inactive)
9,CCCCOC(=O)c1ccccc1C(=O)OCC(CC)CCCC (stereo not drawn),-2.7% (inactive)
10,CCOc1ccc2[nH]cc(C(=O)NCc3ccccc3)c(=O)c2n1,0.746% (inactive)
11,CC(=O)Nc1ccc(/C=N/NC(N)=S)cc1,-0.0664% (inactive)
12,CCCCCCCCC(CO)CCCCCC (stereo not drawn),15.7% (inactive)
13,CCCC[C@H]1CN(CC2CCOCC2)C(=O)OC12CCN(C1(C)CCN(C(=O)c3c(C)ncnc3C)CC1)CC2,-2.28% (inactive)
14,CCCCOC(O)CC (stereo not drawn),3.99% (inactive)
15,O=C1CCCCCO1,0.139% [at 81.1 µM] (inactive)
16,CC(=O)OCCc1ccccc1,-1.16% (inactive)
17,O=c1[nH]cnc2ccccc12,1.63% [at 81.1 µM] (inactive)
18,CN1CCC[C@@H]1c1cccnc1,8.16% (inactive)
19,COCCOCCOCCOCCOC,-0.725% (inactive)

row,Structure (SMILES),"activity change, negative = cytotoxicity"
1,CC(C)c1ccccc1C(C)C,-0.891% (inactive)
2,N#CCc1cccc(C(F)(F)F)c1,7.55% (inactive)
3,Nc1nc(N)c(-c2ccccc2)s1,3.3% (inactive)
4,CNS(=O)(=O)Cc1ccc2[nH]cc(CCN(C)C)c2c1,-6.78% (inactive)
5,O=C(O)C1CCC(C(=O)O)CC1 (stereo not drawn),-1.17% (inactive)
6,C=C(C)C(=O)OC(C)C,8.26% (inactive)
7,COC(Cc1ccccc1)OC,6.83% (inactive)
8,O=C(O)/C=C/c1cnc[nH]1,6.97% (inactive)
9,CCN1CCC[C@H]1CNC(=O)c1c(OC)ccc(Br)c1OC,2.71% (inactive)
10,N[C@H]1C(O)O[C@H](CO)[C@H](O)[C@@H]1O (stereo partly drawn),-0.805% (inactive)
11,CC(C)(C)c1cc(CCC(=O)OCC(COC(=O)CCc2cc(C(C)(C)C)c(O)c(C(C)(C)C)c2)(COC(=O)CCc2cc(C(C)(C)C)c(O)c(C(C)(C)C)c2)COC(=O)CCc2cc(C(C)(C)C)c(O)c(C(C)(C)C)c2)cc(C(C)(C)C)c1O,-20.7% [at 29.1 µM] (inactive)
12,CCOC(=O)CC(=O)c1cc(F)c(Cl)nc1Cl,-1.46% [at 81.1 µM] (inactive)
13,CCN(CC)C(C)=O,3.6% [at 81.1 µM] (inactive)
14,C=CCCCCCC,8.61% (inactive)
15,COC(=O)C(C)=O,-0.304% [at 81.1 µM] (inactive)
16,Oc1ccc(Sc2ccc(O)cc2)cc1,-1.11% (inactive)
17,C=C(C)C(=O)OCCOc1ccccc1,0.499% (inactive)
18,Cc1cccc(OCCOc2cccc(C)c2)c1,28.8% [at 81.1 µM] (inactive)
19,CC(C)NCC(O)COc1ccc(CC(N)=O)cc1 (stereo not drawn),1.83% (inactive)

# From PubChem BioAssay (Tox21)
